# Shown are actives, neighbours in structure and some others; about 12% of the full set was active somewhere.
# L major viab – inhibitors of Leishmania major promastigote growth | Leishmania major promastigotes, resazurin fluorescence viability | inhibition, % at 10 µM | hit rate 9% among 200,000 | AID 1063; in the data active means inhibition above about 50%;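 further: promastigotes grown with compound for 44 hours at 28 °C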
# ROMK primary – modulators of human ROMK potassium channel. Tet-inducible ROMK, thallium flux fluorescence; actives lie on both sides. AID 1918. hit rate 2% among 130,000. B-score at 10 µM. P48048;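 active means signal ratio slope over the read window, or its plate-corrected B-score, at least 3 SD from the plate mean, either direction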;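 further: B-score of the F/F0 ratio slope over 7 to 12 s after thallium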
# Target sequence (P48048 whole entry, looked up): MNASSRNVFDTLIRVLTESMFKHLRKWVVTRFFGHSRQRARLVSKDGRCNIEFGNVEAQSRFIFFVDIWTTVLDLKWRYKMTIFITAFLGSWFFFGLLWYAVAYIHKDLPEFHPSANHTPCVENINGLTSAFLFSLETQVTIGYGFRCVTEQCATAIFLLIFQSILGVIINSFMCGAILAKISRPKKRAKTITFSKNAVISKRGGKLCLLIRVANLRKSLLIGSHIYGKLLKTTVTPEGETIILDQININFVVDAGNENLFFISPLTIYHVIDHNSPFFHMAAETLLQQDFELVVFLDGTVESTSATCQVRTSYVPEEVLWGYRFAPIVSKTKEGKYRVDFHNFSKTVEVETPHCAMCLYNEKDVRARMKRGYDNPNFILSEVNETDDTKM
# Insulin prom up – MIN6 insulin promoter up-regulation. MIN6 insulin promoter-GFP reporter, high-content imaging; active compounds read high. z-score at 5 µM. hit rate 0.3% among 190,000;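 active means z-score above 3 at 5 µM with at least 500 cells counted in the well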
# KCC2 mod – modulates chloride dependent transport by human KCC2. B-score of Tl+ flux slope (higher = more flux/activation; lower = inhibition) at 10 µM. KCC2 cells, thallium flux FluoZin-2 fluorescence. AID 1456. hit rate 2.2% among 190,000;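 active means thallium flux slope and its plate-corrected score both differing from the plate sample mean at a set confidence after two filtering rounds, in either direction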;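 further: slope of fluorescence scaled to starting intensity during 10 to 20 s after thallium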
# Insulin prom inh – TRM-6 insulin promoter activity inhibition. TRM-6 cells (human fetal islet line), insulin promoter-eGFP reporter, imaging; reporter expression induced with tamoxifen. inhibition, % at 2 µM. hit rate 0.9% among 130,000;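 active means inhibition above the mean plus 3 SD, with well images judged a real hit on visual review, cut at about 60% in these data, passing the limit was not always enough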
# WT yeast gro inh – growth inhibition of WT yeast, mitochondrial fusion screen. hit rate 2.1% among 190,000. inhibition, % at 10 µM. mitochondrial fusion phenotypic screen, WT strain; in the data active means inhibition above about 58%; tested in S. cerevisiae
# Numbers without * were called inactive; i = inactive; · = no result given.
SMILES,L major viab,ROMK primary,Insulin prom up,KCC2 mod,Insulin prom inh,WT yeast gro inh
CCCCCC(=O)NN=C1CCN(Cc2ccccc2)CC1,-4,0.59,-0.12,·,8,-2
O=C(C1CCC(Cn2c(=S)[nH]c3ccccc3c2=O)CC1)N1CCN(c2ccccn2)CC1 (stereo not drawn),99*,0.69,-0.48,0.63,0,23
CCC(CO)NCc1ccc(-c2ccccc2)cc1 (stereo not drawn),89*,·,0.51,-0.36,·,-11
O=C(N/N=C\c1c(O)ccc2ccccc12)c1ccc(Cn2cccn2)o1,98*,-1.1,-1.3,·,-15,5
CCCOc1ccc(Oc2cc(C)nc(SC)n2)nn1,2,·,2.7,1.2,3,0
Cc1ccc(NC(=O)CNS(=O)(=O)c2cccs2)cc1F,-8,-0.38,0.2,-0.65,-29,10
CCOC(=O)c1sc2nc(C)nc(SCC(=O)NC(C)CCc3ccccc3)c2c1C (stereo not drawn),96*,-0.13,0.01,0.099,3,-1
Cc1cc(C)n2nc(C(=O)N/N=C/C=C/c3ccccc3)nc2n1,·,·,1.9,0.43,·,·
CC(=O)Nc1ccc(N(CC(O)Cn2c3ccccc3c3ccccc32)S(=O)(=O)c2ccc(C)cc2)cc1 (stereo not drawn),62*,·,-1.5,-1.2,-13,-12
CC(=O)c1sc(-c2ccc(Cl)cc2)nc1C,-4,-1.2,-1.2,0.013,40,2
Fc1ccc(Nc2nc(NCc3ccco3)c3ccccc3n2)cc1,·,-0.17,-3.2,-0.45,·,·
CC1(C)COC(c2coc3ccccc3c2=O)OC1,45,·,0.1,0.62,100*,-1
Cc1cc(C)n(CC(O)CN2c3ccccc3Sc3ccccc32)n1 (stereo not drawn),27,-0.51,-0.15,·,-209,73*
Cc1ccc(-c2csc(NC(=O)C3CCN(S(=O)(=O)c4cccs4)CC3)n2)cc1,76*,-0.77,-0.97,-0.51,-50,4
O=C(NCc1ccc(F)cc1Cl)C1CCN(S(=O)(=O)N2CCC3(CC2)OCCO3)CC1,-4,·,-0.07,·,-59,15
CCC(C)c1ccc2oc(-c3ccc(NC(=O)c4ncn[nH]4)cc3)nc2c1 (stereo not drawn),65*,·,-0.17,1.2,31,6
Cc1cccc(NC(=O)N2CCC(NC(=O)c3ccco3)CC2)c1,6,-0.056,·,1.1,-17,-4
Cc1ccc(/C=C/c2ccc(=O)n(Cc3ccc(F)cc3)n2)cc1,-2,0.4,-0.95,-0.041,·,2
CCN1CCN(Cc2cccc(Oc3ccccc3)c2)CC1,97*,-1.4,·,-0.0067,·,9
CCCCc1nc2ccccc2c(NC(=O)CN2CCCC2)c1CCC,13,-1.6,-0.3,-0.62,-254,-18
Cc1ccc(C(=O)N2CCN(c3ncnc4c3cnn4-c3ccccc3)CC2)cc1,53*,·,·,-0.73,62,·
COc1ccc(N2CCC(CNC(=O)Nc3ccc(Cl)cc3)C2)cc1 (stereo not drawn),6,0.83,-0.47,1.3,·,22
Cc1nc(N)sc1C(=O)N/N=C/c1ccccc1[N+](=O)[O-],92*,-0.046,1.6,-0.37,18,6
CCn1c2ccccc2c2cc(NC(=O)CSc3nnc(-c4ccccc4)o3)ccc21,85*,-0.71,-0.37,-1.2,-24,·
COC(=O)c1ccccc1NC(=S)N(Cc1ccc2c(c1)OCO2)Cc1cc2cccc(C)c2[nH]c1=O,67*,·,-1.1,-0.98,·,23
SMILES,L major viab,ROMK primary,Insulin prom up,KCC2 mod,Insulin prom inh,WT yeast gro inh
COC(=O)c1c(C)nn(-c2ccccc2)c1N,-3,1.4,2.7,-0.63,-110,11
O=C(NC1CC1)c1ccc2c(Cl)c3c(nc2c1)CCCC3,36,·,-0.6,-0.37,21,7
Cc1noc(C)c1COC(=O)c1ccc2c(c1)OCO2,-5,-0.7,-0.56,0.01,-36,28
CC(=O)Nc1cccc(NC(=O)CSc2nnc(Cc3cccn3C)n2CCc2ccccc2)c1,-2,·,-0.56,·,·,-2
Cc1cc(-c2cc(-c3ccc(Cl)cc3)nc(N)c2C#N)co1,62*,-0.39,·,0.87,·,4
Cc1ccc(C)c(N2CCN(C(=O)c3ccc(NS(=O)(=O)c4c(C)noc4C)cc3)CC2)c1,93*,·,1.1,0.24,·,14
Cc1nn(CC(=O)N2CCOCC2)c(C)c1[N+](=O)[O-],-5,·,-0.26,-0.23,·,9
